Results filed as inconclusive are left out. Values without a mark were called inactive. Calls of active or inactive are those of the source. The call rests on the fitted dose curve; in most records, active means well fitted curve in the direction sought with a large enough effect; inconclusive means small, poorly fitted or top-dose-only effect, or another doubt; inactive means no such curve, though single readings can be large; an effect the other way counts as inactive or inconclusive.
Experiments:
[1] = Quantitative highthroughput screen to assess conditional lethalithy of NOMO1 cells grown in RPMI1640 with dialyzed fetal bovine serum (RPMI+ds) (AID 1963877); details: NOMO1 in RPMI+dialyzed FBS viability, ATP luminescence, 48 h; series mostly up to 45.8 µM; further: nearly all actives have a fitted effect of over 30% in size;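 on viability: 100% = DMSO control wells and 0% = empty wells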
Method in brief: (§1)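 Each medium arm—HPLM with 10% dialyzed FBS, or RPMI1640 with 5 mM glucose and 10% untreated or dialyzed FBS—was screened against an 11-point, 3-fold compound titration for 48 h at 37 °C, with CellTiter-Glo luminescence as endpoint.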

[2] = Quantitative highthroughput screen to assess conditional lethalithy of SEM cells grown in Human Plasma-Like Medium with dialyzed fetal bovine serum (HPLM+ds) (AID 1963882); details: SEM B-ALL cells in HPLM+ds, CellTiter-Glo viability, 48 h; series mostly up to 45.8 µM; further: nearly all actives have a fitted effect of over 35% in size
Method in brief: as §1

[3] = Quantitative highthroughput screen to assess conditional lethalithy of SEM cells grown in RPMI1640 with unreated serum (RPMI+s) (AID 1963883); details: SEM B-ALL cells, CellTiter-Glo viability, 48 h; series mostly up to 45.8 µM; further: nearly all actives have a fitted effect of over 35% in size;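 on viability: 100% = DMSO wells and 0% = empty wells without cells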
Method in brief: as §1

[4] = Quantitative highthroughput screen to assess conditional lethalithy of SEM cells grown in RPMI1640 with dialyzed fetal bovine serum (RPMI+ds) (AID 1963884); details: SEM B-ALL cells, RPMI+dialyzed FBS, CellTiter-Glo viability, 48 h; series mostly up to 45.8 µM; further: nearly all actives have a fitted effect of over 35% in size;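 on viability: 100% = DMSO control wells and 0% = empty wells without cells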
Method in brief: as §1

[5] = Quantitative highthroughput screen to assess conditional lethalithy of NOMO1 cells grown in Human Plasma-Like Medium with dialyzed fetal bovine serum (HPLM+ds) (AID 1963878); details: NOMO1 AML cells in HPLM+ds, CellTiter-Glo viability, 48 h; series mostly up to 45.8 µM; further: nearly all actives have a fitted effect of over 35% in size;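 on viability: 100% = DMSO wells and 0% = empty wells on each plate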
Method in brief: as §1

[6] = Quantitative highthroughput screen to assess conditional lethalithy of P12 Ichikawa cells grown in RPMI1640 with dialyzed fetal bovine serum (RPMI+ds) (AID 1963880); details: ATP luminescence, 48 h; Potency: P12-Ichikawa viability; series mostly up to 45.8 µM; further: nearly all actives have a fitted effect of over 35% in size;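 on viability: 100% = DMSO wells and 0% = empty wells on each plate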
Method in brief: as §1

[7] = Quantitative highthroughput screen to assess conditional lethalithy of P12 Ichikawa cells grown in RPMI1640 with untreated serum (RPMI+s) (AID 1963881); details: ATP luminescence, 48 h; Potency: viability; series mostly up to 45.8 µM; further: nearly all actives have a fitted effect of over 35% in size;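 on viability: 100% = DMSO wells and 0% = empty wells without cells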
Method in brief: as §1

[8] = Quantitative highthroughput screen to assess conditional lethalithy of P12 Ichikawa cells grown in Human Plasma-Like Medium with dialyzed fetal bovine serum (HPLM+ds) (AID 1963879); details: ATP luminescence, 48 h; Potency: viability; series mostly up to 45.8 µM; further: nearly all actives have a fitted effect of over 35% in size
Method in brief: as §1

[9] = Cellular viability qHTS for adrenocortical cancer (ACC) cell line SW-13 (AID 1963989); details: SW-13 ACC cells viability, CellTiter-Glo, 48 h; activity (max response): hits give low values; further: nearly all actives have a fitted effect of over 65% in size;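 on activity (max response): cells grown in serum-free medium with ITS supplement; on the % scale 0 is the no-effect control and ±100 the full control effect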
Method in brief: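 Luminescent ATP read-out (CellTiter-Glo, 20 min at room temperature) measured metabolically competent SW-13 cells after 48 h compound treatment. Final concentrations spanned up to 46 uM; bortezomib served as positive control.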

[10] = Cellular viability qHTS for adrenocortical cancer (ACC) cell line NCI-H295R (AID 1963990); details: CellTiter-Glo ATP luminescence, 48 h; series mostly up to 46.1 µM; further: nearly all actives have a fitted effect of over 60% in size
Method in brief: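 IC50 and maximal efficacy derive from four-parameter logistic modelling of titration curves, with reads scaled between DMSO-only wells (0%) and doxorubicin hydrochloride (100% inhibition). Compounds spanned up to 46 uM over 48 h.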
Potency means the concentration at half of the fitted maximal effect.

## Cc1ccc(NC(=O)Nc2cc(C(F)(F)F)ccc2F)cc1Nc1ccc2c(c1)NC(=O)C2=Cc1ccc[nH]1
[1]
  Potency: 20.9 µM (active)
[2]
  Potency: 18.7 µM (active)
[3]
  Potency: 18.7 µM (active)
[4]
  Potency: 16.6 µM (active)

## CON(C)C(=O)N1N=C(c2cc(F)ccc2F)S[C@]1(CCCN)c1ccccc1
[5]
  Potency: inactive
[6]
  Potency: inactive
[7]
  Potency: inactive
[2]
  Potency: inactive
[3]
  Potency: inactive
[4]
  Potency: inactive

## COc1cc2c(Nc3ccc(Cl)c(Cl)c3F)ncnc2cc1OCC1C[C@@H]2CN(C)C[C@H]2C1
[5]
  Potency: 4.18 µM (active)
[8]
  Potency: 11.8 µM (active)
[6]
  Potency: 16.6 µM (active)
[7]
  Potency: 13.2 µM (active)
[3]
  Potency: 2.64 µM (active)

## Cc1cc(OCCCS(C)(=O)=O)cc(C)c1-c1cccc(COc2ccc3c(c2)OC[C@H]3CC(=O)O)c1
[5]
  Potency: inactive
[2]
  Potency: inactive

## CCOC(=O)N[C@@H]1CC[C@@H]2[C@@H](C1)C[C@H]1C(=O)O[C@H](C)[C@H]1[C@@H]2C=Cc1ccc(-c2cccc(F)c2)cn1
[8]
  Potency: inactive

## C[C@H](NCc1ccc(OCc2cccc(F)c2)cc1)C(N)=O
[5]
  Potency: 20.9 µM (active)
[8]
  Potency: 23.5 µM (active)
[2]
  Potency: 0.469 µM (active)
[3]
  Potency: 0.662 µM (active)
[4]
  Potency: 0.332 µM (active)

## O=C(O)C[C@H](O)C[C@H](O)C=Cc1c(C2CC2)nc2ccccc2c1-c1ccc(F)cc1
[5]
  Potency: 20.9 µM (active)
[6]
  Potency: 4.18 µM (active)
[7]
  Potency: 3.72 µM (active)

## N#CC(=Cc1ccc(O)c(O)c1)C(=O)NCc1ccccc1
[1]
  Potency: inactive
[3]
  Potency: 20.9 µM (active)

## CC(C)N(CCCNC(=O)Nc1ccc(C(C)(C)C)cc1)C[C@H]1O[C@@H](n2cc(Br)c3c(N)ncnc32)[C@H](O)[C@H]1O
[5]
  Potency: 20.9 µM (active)
[3]
  Potency: 20.9 µM (active)

## CO[C@H]1C[C@@H]2CC[C@@H](C)[C@@](O)(O2)C(=O)C(=O)N2CCCC[C@@H]2C(=O)O[C@H]([C@H](C)C[C@@H]2CC[C@H](OC(=O)C(C)(CO)CO)[C@H](OC)C2)CC(=O)[C@H](C)C=C(C)[C@@H](O)[C@@H](OC)C(=O)[C@H](C)C[C@H](C)C=CC=CC=C1C
[8]
  Potency: 6.62 µM (active)

## CC(C)n1c(C=C[C@H](O)C[C@H](O)CC(=O)O)c(-c2ccc(F)cc2)c2ccccc21
[8]
  Potency: 5.9 µM (active)
[6]
  Potency: 4.69 µM (active)
[7]
  Potency: 4.69 µM (active)

## CCN1CCN(Cc2ccc(-c3cc4c(N[C@H](C)c5ccccc5)ncnc4[nH]3)cc2)CC1
[5]
  Potency: 20.9 µM (active)
[2]
  Potency: 16.6 µM (active)
[3]
  Potency: 14.8 µM (active)
[9]
  Potency: 4.47 µM (active)
[10]
  Potency: 31.6 µM (active)

## C=CCc1ccc(O)c(-c2ccc(O)c(CC=C)c2)c1
[8]
  Potency: 0.132 µM (active)
[6]
  Potency: 0.526 µM (active)
[7]
  Potency: 1.05 µM (active)

## CO[C@H]1/C=C\O[C@@]2(C)Oc3c(C)c(O)c4c(O)c(c5c(nc6cc(C)ccn65)c4c3C2=O)NC(=O)C(C)=CC=C[C@H](C)[C@H](O)[C@@H](C)[C@@H](O)[C@@H](C)[C@H](OC(C)=O)[C@H]1C
[2]
  Potency: 18.7 µM (active)
[4]
  Potency: 14.8 µM (active)

## CC[C@H](CC[C@@H](C)[C@H]1CC[C@H]2[C@@H]3CC=C4C[C@@H](O)CC[C@]4(C)[C@@H]3CC[C@]12C)C(C)C
[6]
  Potency: inactive
[7]
  Potency: inactive
[2]
  Potency: inactive
[3]
  Potency: inactive
[4]
  Potency: inactive

## Oc1cc(O)cc(C=Cc2ccc(O)c(O)c2)c1
[3]
  Potency: 18.7 µM (active)

## CC(CC1c2ccccc2CCc2ccccc21)CN(C)C (stereo not given)
[9]
  activity (max response): -20.3%

## CON=C(C(=O)N[C@@H]1C(=O)N2C(C(=O)OCOC(=O)C(C)(C)C)=C(C=Cc3scnc3C)CS[C@H]12)c1csc(N)n1
[6]
  Potency: 16.6 µM (active)
[2]
  Potency: inactive
[3]
  Potency: 9.35 µM (active)

## CCCCCCCC/C=C/C(=O)O
[9]
  activity (max response): -1.5%

## Cc1cc(=O)c2c(O)c3c(O)cc(=O)c4c3c3c(cc(O)c1c23)C(C)(C)C=4O
[2]
  Potency: inactive
[4]
  Potency: inactive
[10]
  Potency: 2.24 µM (active)

## Fc1ccc([C@@H]2CCNC[C@H]2COc2ccc3c(c2)OCO3)cc1
[7]
  Potency: 14.8 µM (active)
[2]
  Potency: 14.8 µM (active)
[3]
  Potency: 14.8 µM (active)
[4]
  Potency: 14.8 µM (active)
[9]
  activity (max response): -15.4%

## COC(=O)[C@H]1[C@H]2C[C@@H]3c4[nH]c5cc(OC)ccc5c4CCN3C[C@H]2C[C@@H](OC(=O)c2cc(OC)c(OC)c(OC)c2)[C@@H]1OC
[9]
  activity (max response): -15.6%

## CO[C@H]1C[C@@H]2CC[C@@H](C)[C@@](O)(O2)C(=O)C(=O)N2CCCC[C@@H]2C(=O)O[C@H]([C@H](C)C[C@@H]2CC[C@H](OCCO)[C@H](OC)C2)CC(=O)[C@H](C)C=C(C)[C@@H](O)[C@@H](OC)C(=O)[C@H](C)C[C@H](C)C=CC=CC=C1C
[2]
  Potency: 0.59 µM (active)

Reference: PubChem BioAssay (NCATS)
